Here are results for 22 sequences from the supplement of paper PMC6555819.

For the test, the system named is RXRa homodimer (NR concentration 180 nM). Briefly: PBM binding z-score (relative to random genomic background probes); higher = stronger binding; sequences stand for … in GC…GCGATTGACAGCGTAGAATGAAGG
The method, boiled down: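 Regression normalization was applied to scanned fluorescence from custom Agilent 4×180K protein-binding microarrays. Before scanning, arrays were incubated 1 h with ligand-free nuclear receptor dimers, and binding was detected with antibodies against each partner (one per run). Binding z-scores use the random background probes as reference.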
Consider TCTCGGAGAACACGAAAGGTCAGAGCTCGACATC, for which the PBM binding z-score is 3.72.
CCTCGGAGGACAACAGGACGTCAGAGCTGCCAGA had a PBM binding z-score of -0.244.
The sequence ACTCGGAGGACATAGGTCAGAGCTACGCCAGTGA gave a PBM binding z-score of 2.26.
TCTGCTAGTTCAACGATGGTCAGCTAATCTGCTA gave a PBM binding z-score of 0.188.
Regarding GCTCGGAGGAGAAGGTCAGAGCTTTGTCCGTAGA, the PBM binding z-score came out at 2.08.
In turn, TCAGACACGTGAAGGTAACTCAGGTACGCAGTCG displayed a PBM binding z-score of 0.661.
For CTTCCAAGGTCAAAGGTCAGTGAAGAGATGACGG, the PBM binding z-score is 10.4.
On to AGAACGCGGGCAATGAGTTGATAGCACGGGTGGC, for which the PBM binding z-score turned out to be 0.299.
The sequence AATACAGGGACACTAGGCCAGAGTAGGTACGAAT came in with a PBM binding z-score of -0.151.
ATCGAAAGGTCGACGAGGTGAGTATCCACCGTTT had a PBM binding z-score of 4.38.
The sequence AGAATGAGGATACCAAAGATCAGGGAAACGCTTG had a PBM binding z-score of 0.36.
As for CCTTACGGGCCACTGACAGGTTATAGCATTTGGA, the PBM binding z-score was found to be 0.326.
Turning to CCTCGGAGGACAACACGAGGTCAGAGCTGCCAGA, the PBM binding z-score was 2.23.
Turning to CGAACTAGGGCAGAACAGGACAGTGAAGGATGAT, the PBM binding z-score is -0.0297.
Sequence ATCTCTAGGTAAAGATAGTTCATTGAATGCAAAT yielded a PBM binding z-score of 0.854.
Consider CATACAGGGTCAGCTAAGCCAGAGTAGGGACGGC, for which the PBM binding z-score came to 4.2.
For the sequence GCTATTCGTTGAAAGGGCAACCGAATGATTCTCG, the PBM binding z-score was found to be 0.916.
Regarding CAAACTAGGTCACCGGAAGCTCAAAGTCCGCATG, the PBM binding z-score worked out at 3.81.
ATCGTAAGGTCGACGAGGTGAGTATACACCGTTT: the PBM binding z-score is 3.01.
As for TGAATGAGGTTATAATATCAGGGAACGTTGCAAA, the PBM binding z-score is 2.04.
As for CCTACTGGGCCATCAGGTCCTTGATATCAACGTT, the PBM binding z-score was -0.412.
On to TCTATTAGTTGATTGGGGCAACCGAAACAGCGGA, for which the PBM binding z-score was found to be 0.882.
